# According to PubChem BioAssay (EPA / NIEHS):
# Records with an inconclusive call do not appear. Activity calls are given as the source filed them. The calls were made as follows: active = hit-call score of the fitted dose curve at least 0.9, where 1 is the maximum; inconclusive = response in the unintended direction; inactive = score below 0.9.
# Experiment: ACEA_AR_antagonist_AUC_viability: ACEA Biosciences xCELLigence Real-Time Cell Analysis on Androgen Receptor Antagonism for Viability (AID 2283776);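 also: 22Rv1 human prostate cancer cells growing on impedance electrode plates; hits lower the growth signal relative to DMSO meaning cytotoxicity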
# Outline: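 Impedance read-out (RT-CES): area under growth curve at 80 h post-dose, loss of signal scored vs DMSO baseline. 22Rv1 cells; 8-pt 1:4 series, top 100 uM final, ≤0.5% DMSO; biological duplicate.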
Structure (SMILES),AC50,outcome
CCCCCCCCCCCC[N+](C)(C)C,9.45 µM (active),–
CC(O)CC(C)(C)O (configuration not stated),–,inactive
Cc1occc1C(=O)Nc1ccc(C(=O)N2CCC(F)(F)/C(=C\C(=O)N3CCC(N4CCCCC4)CC3)c3ccccc32)cc1,41.1 µM (active),–
O=C(O)Cn1c(=O)n(Cc2ccc(Br)cc2F)c(=O)c2ccc(Cl)cc21,–,inactive
CCCCCCCC[Si](OCC)(OCC)OCC,–,inactive
CC1(C)NC(=O)N(c2ccc([N+](=O)[O-])c(C(F)(F)F)c2)C1=O,68.9 µM (active),–
Clc1ccccc1C(c1ccccc1)(c1ccccc1)n1ccnc1,14.7 µM (active),–
c1ccc2ccccc2c1,–,inactive
CCCCCCCCCCCO,85 µM (active),–
Cc1oc2c(NC(=O)c3c(Cl)cccc3Cl)cccc2c1C(C)(C)O,20.3 µM (active),–
CCN(Cc1cccnc1)C(=O)c1cccc(Cl)c1[C@]1(C)C(=O)N(Cc2ccc(OC)cc2OC)c2ccc(Cl)cc21,20.7 µM (active),–
CC(C)(O)c1ccc(CNC(=O)c2cccnc2Oc2ccc3nonc3c2)cc1,–,inactive
CC[C@@H]1C[C@H](N(Cc2cc(C(F)(F)F)cc(C(F)(F)F)c2)C(C)=O)c2cc(C(F)(F)F)ccc2N1C(=O)OC(C)C,–,inactive
O=CCCCC=O,23.3 µM (active),–
Cc1ccc2oc(CN(Cc3ccccc3)C(=O)Nc3c(F)cc(F)cc3F)c(-c3ccc(Cl)cc3)c2c1,14.1 µM (active),–
CCCCCCCCOc1ccc(C(=O)c2ccccc2)c(O)c1,13.7 µM (active),–
CCCCCCCCN(C)CCCCCCCC,–,inactive
